# Values joined by “and” are separate entries in the source; they are usually repeats but may differ in a detail not shown here. Equal values may be shown once. Inconclusive results are not listed. A call without a number means that no potency is given here. The source holds several records for some structures; these can differ, active in one and inactive in another. Active and inactive are the calls of the source. Unless noted, calls come from the whole dose curve; as a rule, active = well fitted curve in the direction sought with a large enough effect in the repeat runs; inconclusive = weak or mixed curves; inactive = no such curve, though single readings can be large; an effect the other way counts as inactive or inconclusive.
# Key:
# [1] = qHTS assay for small molecules that induce genotoxicity in human embryonic kidney cells expressing luciferase-tagged ATAD5 (AID 651632); note: nearly all actives have a fitted effect of over 15% in size; note: potency is the fitted concentration of half-maximal effect
# How it was run: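 DMSO vehicle served as the control. HEK293T reporter cells, 16 hr at 37C, then 30 min Amplite at room temperature; ATAD5 induction is measured as luciferase activity.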
# [2] = qHTS assay for small molecules that induce genotoxicity in human embryonic kidney cells expressing luciferase-tagged ATAD5 - cell viability (AID 651634; calls by dose curve; note: nearly all actives have a fitted effect of over 25% in size; note: potency is the fitted concentration of half-maximal effect)
# How it was run: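 Here HEK293T cells with the ATAD5 luciferase reporter are incubated with test compounds for 15.5 hr, and cytotoxicity is then gauged by measuring protease activity in live cells using fluorescence.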
# [3] = qHTS assay for small molecule disruptors of the mitochondrial membrane potential - cell viability (AID 720634; calls by dose curve; note: nearly all actives have a fitted effect of over 20% in size; note: potency is the fitted concentration of half-maximal effect)
# How it was run: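 Viability of HepG2 cells is scored from ATP content by luminescence; cells are exposed to compound for 1 hr at 37 C and 5% CO2, then dosed with m-MPI dye before the CellTiter-Glo reagent.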
# [4] = qHTS assay to test for compound auto fluorescence at 590 nm (red) in HepG2 cells (AID 720674)
# How it was run: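 We screened compounds on adherent HepG2 cells, incubating them for an hour at 37 C in 5% CO2 before reading emission at 590 nm under 540 nm excitation; values reflect equivalence to Rose Bengal sodium fluorescence.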
# [5] = qHTS assay to test for compound auto fluorescence at 535 nm (green) in HepG2 cells (AID 720675); note: potency is the fitted concentration of half-maximal effect
# [6] = qHTS assay to test for compound auto fluorescence at 460 nm (blue) in HEK293 cells (AID 720678)
# How it was run: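 After cell attachment (4-5 hr, 37C), compounds were pinned onto HEK293 monolayers in 10% dialyzed FBS medium. The blue channel (405/460 nm) was read following overnight culture. Equivalency was calculated against triamterene.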
# [7] = qHTS assay to test for compound auto fluorescence at 590 nm (red) in HEK293 cells (AID 720679)
# How it was run: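 Plates of HEK293 cells (10% dialyzed FBS) are treated with 23 nL compound or DMSO vehicle after a 4-5 hr attachment period, incubated overnight at 37C, and read for red fluorescence at 540/590nm.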
# [8] = qHTS assay for small molecule agonists of the p53 signaling pathway - cell viability (AID 651633; calls by dose curve; note: nearly all actives have a fitted effect of over 30% in size; note: potency is the fitted concentration of half-maximal effect)
# How it was run: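 Viability counter-read: CellTiter-Glo luminescence (30 min, room temperature) in the same p53RE-bla plates. These plates had been exposed to compounds for 16 h at 37 C.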
# [9] = qHTS assay for small molecule disruptors of the mitochondrial membrane potential (AID 720635); note: potency is the fitted concentration of half-maximal effect
# How it was run: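 Mitochondrial membrane potential tracked with Mito-MPS dye, red aggregates (ex 540/em 590 nm) against green monomers (ex 490/em 535 nm). Compound treatment 1 hr at 37C, dye 30 min in HepG2.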
Structure (SMILES),Potency [1],Potency [2],Potency [3],outcome [4],Potency [5],Potency [6],outcome [7],Potency [8],Potency [9],"fluorescence, relative to Rose Bengal [4]","fluorescence, % of fluorescein control [5]","fluorescence, % of triamterene [6]","fluorescence, % of fluorescent control [7]"
Cc1cc(OCCOCC[N+](C)(C)Cc2ccccc2)ccc1C(C)(C)CC(C)(C)C,inactive,9.63 µM (active),12.1 µM (active),inactive,inactive,inactive,inactive,,,,,,
c1ccc2c(c1)CCCC2C1=NCCN1 (stereo not drawn),inactive,inactive,inactive,inactive,inactive,inactive,inactive,inactive,,,,,
CCC(C)(Oc1ccc(C2(c3ccc(OC(C)(CC)C(=O)O)cc3)CCCCC2)cc1)C(=O)O (stereo not drawn),inactive,inactive,inactive,inactive,inactive,inactive,inactive,inactive,,,,,
CCN(CC)CCOc1ccc(/C(=C(\Cl)c2ccccc2)c2ccccc2)cc1,,inactive,inactive,inactive,inactive,inactive,inactive,29.8 µM (active) and 49.6 µM (active),,,,,
CC(COc1ccccc1)N(CCCl)Cc1ccccc1 (stereo not drawn),,inactive,inactive,inactive,inactive,inactive,inactive,,inactive and 43.7 µM (active) and 43.3 µM (active),,,,
CC(C)(C)c1ccc(O)c(C(C)(C)C)c1,inactive,,24.2 µM (active),inactive,inactive,inactive,inactive,60.9 µM (active) and 48.6 µM (active),2.72 µM (active) and 3.06 µM (active),,,,
O=C(Cl)c1cccc(C(=O)Cl)c1,inactive,inactive,inactive,inactive,,inactive,inactive,inactive,,,,,
O=C(Oc1ccccc1)c1ccccc1O,inactive,inactive,inactive,inactive,inactive,inactive,inactive,,inactive and 54.5 µM (active),,,,
CCCCCCCCCCCCCCCCCl,inactive,inactive,inactive,,,,,inactive,,-0.733% [at 18.6 µM] (inactive),-0.021% [at 18.6 µM] (inactive),0.0135% [at 18.6 µM] (inactive),0.199% [at 18.6 µM] (inactive)
CC(C)CCCCCCc1ccc(O)cc1,inactive,,6.22 µM (active) and 61.1 µM (active),inactive,inactive,inactive,inactive,62.2 µM (active),5.31 µM (active) and 1.56 µM (active) and 5.45 µM (active),,,,
CC(C)CCOCc1ccccc1,inactive,inactive,inactive,inactive,inactive,inactive,inactive,inactive,,,,,
COc1ccc(CCN(C)CCCC(C#N)(c2ccc(OC)c(OC)c2)C(C)C)cc1OC (stereo not drawn),inactive,inactive,,inactive,inactive,inactive,inactive,inactive,,,,,
Cc1ccc(-c2cc(C(F)(F)F)nn2-c2ccc(S(N)(=O)=O)cc2)cc1,inactive,,11.9 µM (active) and 12.1 µM (active) and 30.6 µM (active),inactive,,inactive,inactive,54.3 µM (active),,,,,
O=C(O[C@@H]1Cc2c(O)cc(O)cc2O[C@@H]1c1cc(O)c(O)c(O)c1)c1cc(O)c(O)c(O)c1,inactive,,inactive,inactive,inactive,inactive,inactive,inactive,27.4 µM (active),,,,
CCCCCCCCCCCCc1ccccc1O,inactive,30.6 µM (active),inactive,inactive,,inactive,inactive,26.9 µM (active) and 24.3 µM (active),,,,,
CCN(CC)C(=S)SSC(=S)N(CC)CC,11.9 µM (active) and 61.1 µM (active) and 13.7 µM (active),,inactive,inactive,inactive,inactive,inactive,,,,,,
O=C1Nc2ccccc2C1(c1ccc(O)cc1)c1ccc(O)cc1,inactive,inactive,inactive,inactive,inactive,inactive,inactive,,13.7 µM (active),,,,
CCCCCC(=O)O[C@]1(C(C)=O)CC[C@H]2[C@@H]3CCC4=CC(=O)CC[C@]4(C)[C@H]3CC[C@@]21C,inactive,inactive,inactive,inactive,,inactive,inactive,26.6 µM (active) and 54.1 µM (active),,,,,
Nc1nc(=S)c2[nH]cnc2[nH]1,inactive,,inactive,inactive,inactive,inactive,inactive,,inactive,,,,
O=C(O)c1cccc(C(=O)O)c1,,,inactive,inactive,,inactive,inactive,inactive,,,,,
CCc1cc(C(C)(C)C)c(O)c(C(C)(C)C)c1,inactive,,inactive,inactive,inactive,inactive,inactive,15.5 µM (active) and inactive,15.5 µM (active) and 30.6 µM (active),,,,
O=C1OC2(c3ccc(O)cc3Oc3cc(O)ccc32)c2ccccc21,inactive,,inactive,inactive,3.16 µM (active) and 2.51 µM (active) and 3.98 µM (active),inactive,inactive,,84.1 nM (active) and 61.1 nM (active),,,,
CCCCCCCCCCCC[N+](C)(C)C,inactive,inactive,inactive,inactive,inactive,inactive,inactive,,,,,,
COc1ccc(Cc2cnc(N)nc2N)cc1OC,inactive,inactive,inactive,inactive,inactive,inactive,inactive,inactive,,,,,
CC(=O)O[C@]1(C(C)=O)CC[C@H]2[C@@H]3C[C@H](C)C4=CC(=O)CC[C@]4(C)[C@H]3CC[C@@]21C,inactive,inactive,inactive,inactive,inactive,inactive,inactive,inactive,,,,,
NNCCc1ccccc1,inactive,inactive,inactive,inactive,inactive,inactive,inactive,,inactive,,,,
O=C1CC2(CCCC2)CC(=O)N1CCCCN1CCN(c2ncccn2)CC1,inactive,inactive,inactive,inactive,,inactive,inactive,,inactive and 30.6 µM (active),,,,

# From PubChem BioAssay (Tox21)
